Laboratory results as given in ChEMBL document CHEMBL1961873, “Compounds: GSK PKIS; Assays: Nanosyn kinase panel” (2012).

Columns and labels:
[1] = molecular target: Ribosomal protein S6 kinase alpha-6 (Homo sapiens) (UniProt Q9UK32); settings: at 1 µM;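 also: each value is a mean inhibition of RSK4 from a GSK PKIS panel screen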
[2] = molecular target: T1, Serine/threonine-protein kinase Sgk1 (Homo sapiens) (UniProt O00141); settings: at 0.1 µM
T1 sequence (whole entry): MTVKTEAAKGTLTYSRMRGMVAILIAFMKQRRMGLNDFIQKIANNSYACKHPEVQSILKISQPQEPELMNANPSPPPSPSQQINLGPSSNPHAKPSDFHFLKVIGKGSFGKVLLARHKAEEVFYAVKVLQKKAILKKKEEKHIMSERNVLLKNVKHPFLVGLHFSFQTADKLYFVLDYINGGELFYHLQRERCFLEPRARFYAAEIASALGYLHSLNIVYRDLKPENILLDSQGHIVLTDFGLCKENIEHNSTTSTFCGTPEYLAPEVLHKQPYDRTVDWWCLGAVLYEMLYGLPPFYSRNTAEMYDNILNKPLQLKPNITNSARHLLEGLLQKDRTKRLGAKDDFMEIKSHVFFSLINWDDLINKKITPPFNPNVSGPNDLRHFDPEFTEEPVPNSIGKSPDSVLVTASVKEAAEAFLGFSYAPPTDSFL

[3] = molecular target: T1, Serine/threonine-protein kinase Sgk1 (Homo sapiens); settings: at 1 µM
[4] = molecular target: T2, Serine/threonine-protein kinase Sgk2 (Homo sapiens) (UniProt Q9HBY8); settings: at 0.1 µM
T2 sequence (whole entry): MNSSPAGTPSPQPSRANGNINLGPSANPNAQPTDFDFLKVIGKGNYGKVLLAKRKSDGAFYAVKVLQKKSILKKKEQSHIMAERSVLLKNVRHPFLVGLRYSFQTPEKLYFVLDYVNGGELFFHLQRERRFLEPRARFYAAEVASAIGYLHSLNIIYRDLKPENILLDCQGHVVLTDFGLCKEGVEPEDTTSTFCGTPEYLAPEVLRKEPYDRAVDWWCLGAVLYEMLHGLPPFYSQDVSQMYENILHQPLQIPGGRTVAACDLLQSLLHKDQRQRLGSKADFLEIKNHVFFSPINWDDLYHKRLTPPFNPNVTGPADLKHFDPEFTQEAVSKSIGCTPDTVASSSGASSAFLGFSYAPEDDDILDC

[5] = molecular target: T2, Serine/threonine-protein kinase Sgk2 (Homo sapiens); settings: at 1 µM
[6] = molecular target: T3, Serine/threonine-protein kinase Sgk3 (Homo sapiens) (UniProt Q96BR1); settings: at 0.1 µM
T3 sequence (whole entry): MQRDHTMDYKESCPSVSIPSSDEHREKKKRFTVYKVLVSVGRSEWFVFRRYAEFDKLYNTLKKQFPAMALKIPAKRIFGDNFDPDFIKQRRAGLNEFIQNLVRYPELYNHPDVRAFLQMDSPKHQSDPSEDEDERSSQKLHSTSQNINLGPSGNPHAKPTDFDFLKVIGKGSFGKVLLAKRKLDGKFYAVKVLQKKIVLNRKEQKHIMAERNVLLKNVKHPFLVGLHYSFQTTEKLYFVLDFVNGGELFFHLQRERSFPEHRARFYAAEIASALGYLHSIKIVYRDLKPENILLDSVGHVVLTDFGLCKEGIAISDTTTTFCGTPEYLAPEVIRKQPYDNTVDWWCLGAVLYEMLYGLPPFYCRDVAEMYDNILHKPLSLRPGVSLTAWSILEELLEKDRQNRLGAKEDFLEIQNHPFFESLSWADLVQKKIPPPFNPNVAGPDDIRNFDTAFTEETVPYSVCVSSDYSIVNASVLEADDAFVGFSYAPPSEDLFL

[7] = molecular target: T3, Serine/threonine-protein kinase Sgk3 (Homo sapiens); settings: at 1 µM
[8] = molecular target: 5'-AMP-activated protein kinase catalytic subunit alpha-1 (Homo sapiens) (UniProt Q13131); settings: at 0.1 µM
5'-AMP-activated protein kinase catalytic subunit alpha-1 (Homo sapiens), sequence (Q13131 whole entry, looked up): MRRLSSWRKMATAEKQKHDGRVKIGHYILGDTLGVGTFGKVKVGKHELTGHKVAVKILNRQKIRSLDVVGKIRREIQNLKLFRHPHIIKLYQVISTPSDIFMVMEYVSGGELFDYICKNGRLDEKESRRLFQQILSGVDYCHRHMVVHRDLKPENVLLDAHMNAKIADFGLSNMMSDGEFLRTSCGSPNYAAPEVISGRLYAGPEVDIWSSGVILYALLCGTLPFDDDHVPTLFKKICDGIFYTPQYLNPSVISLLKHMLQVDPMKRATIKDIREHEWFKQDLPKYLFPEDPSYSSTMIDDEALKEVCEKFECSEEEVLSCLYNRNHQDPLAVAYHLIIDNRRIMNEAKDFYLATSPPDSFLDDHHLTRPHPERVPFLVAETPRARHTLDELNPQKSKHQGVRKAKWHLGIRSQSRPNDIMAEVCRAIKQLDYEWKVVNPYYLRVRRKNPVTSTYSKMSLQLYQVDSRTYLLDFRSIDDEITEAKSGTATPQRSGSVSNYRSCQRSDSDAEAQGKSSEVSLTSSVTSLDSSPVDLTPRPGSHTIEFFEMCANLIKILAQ

[9] = molecular target: 5'-AMP-activated protein kinase catalytic subunit alpha-1 (Homo sapiens) (UniProt Q13131); settings: at 1 µM
[10] = molecular target: 5'-AMP-activated protein kinase catalytic subunit alpha-2 (Homo sapiens) (UniProt P54646); settings: at 0.1 µM
5'-AMP-activated protein kinase catalytic subunit alpha-2 (Homo sapiens), sequence (P54646 whole entry, looked up): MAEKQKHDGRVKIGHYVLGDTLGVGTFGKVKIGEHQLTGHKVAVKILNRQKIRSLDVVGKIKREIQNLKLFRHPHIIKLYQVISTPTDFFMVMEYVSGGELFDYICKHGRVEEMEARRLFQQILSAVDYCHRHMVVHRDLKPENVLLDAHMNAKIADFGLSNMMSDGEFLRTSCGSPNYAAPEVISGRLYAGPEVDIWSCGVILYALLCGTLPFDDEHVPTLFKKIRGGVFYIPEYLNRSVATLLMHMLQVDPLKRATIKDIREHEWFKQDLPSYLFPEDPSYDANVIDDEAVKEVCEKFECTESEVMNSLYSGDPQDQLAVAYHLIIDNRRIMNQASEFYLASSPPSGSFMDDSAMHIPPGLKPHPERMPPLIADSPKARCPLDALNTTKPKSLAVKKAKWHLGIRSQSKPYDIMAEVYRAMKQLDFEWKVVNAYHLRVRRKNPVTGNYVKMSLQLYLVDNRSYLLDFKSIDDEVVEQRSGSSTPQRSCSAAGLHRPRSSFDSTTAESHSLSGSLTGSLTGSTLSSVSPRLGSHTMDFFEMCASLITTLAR

[11] = molecular target: 5'-AMP-activated protein kinase catalytic subunit alpha-2 (Homo sapiens) (UniProt P54646); settings: at 1 µM
[12] = molecular target: T4, NUAK family SNF1-like kinase 1 (Homo sapiens) (UniProt O60285); settings: at 0.1 µM
T4 sequence (whole entry): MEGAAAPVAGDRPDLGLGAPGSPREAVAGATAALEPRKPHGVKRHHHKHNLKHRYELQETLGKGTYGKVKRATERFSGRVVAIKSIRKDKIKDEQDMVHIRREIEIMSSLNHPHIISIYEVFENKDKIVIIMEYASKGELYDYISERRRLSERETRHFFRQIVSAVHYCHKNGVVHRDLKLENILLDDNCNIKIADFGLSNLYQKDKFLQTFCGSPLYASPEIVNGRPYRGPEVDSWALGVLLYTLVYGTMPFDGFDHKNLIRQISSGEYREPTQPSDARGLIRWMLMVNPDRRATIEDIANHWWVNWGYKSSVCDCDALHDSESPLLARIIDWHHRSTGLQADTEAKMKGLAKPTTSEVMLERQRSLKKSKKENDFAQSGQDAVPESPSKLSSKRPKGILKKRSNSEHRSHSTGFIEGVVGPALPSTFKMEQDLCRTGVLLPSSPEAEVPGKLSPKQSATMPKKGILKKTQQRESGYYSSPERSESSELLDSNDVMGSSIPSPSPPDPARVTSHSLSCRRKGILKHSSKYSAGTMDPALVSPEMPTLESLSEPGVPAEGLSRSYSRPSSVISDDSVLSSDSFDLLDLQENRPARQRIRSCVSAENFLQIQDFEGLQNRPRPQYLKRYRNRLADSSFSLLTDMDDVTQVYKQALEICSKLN

[13] = molecular target: T4, NUAK family SNF1-like kinase 1 (Homo sapiens); settings: at 1 µM
[14] = molecular target: T5, Serine/threonine-protein kinase BRSK1 (Homo sapiens) (UniProt Q8TDC3); settings: at 0.1 µM
T5 sequence (whole entry): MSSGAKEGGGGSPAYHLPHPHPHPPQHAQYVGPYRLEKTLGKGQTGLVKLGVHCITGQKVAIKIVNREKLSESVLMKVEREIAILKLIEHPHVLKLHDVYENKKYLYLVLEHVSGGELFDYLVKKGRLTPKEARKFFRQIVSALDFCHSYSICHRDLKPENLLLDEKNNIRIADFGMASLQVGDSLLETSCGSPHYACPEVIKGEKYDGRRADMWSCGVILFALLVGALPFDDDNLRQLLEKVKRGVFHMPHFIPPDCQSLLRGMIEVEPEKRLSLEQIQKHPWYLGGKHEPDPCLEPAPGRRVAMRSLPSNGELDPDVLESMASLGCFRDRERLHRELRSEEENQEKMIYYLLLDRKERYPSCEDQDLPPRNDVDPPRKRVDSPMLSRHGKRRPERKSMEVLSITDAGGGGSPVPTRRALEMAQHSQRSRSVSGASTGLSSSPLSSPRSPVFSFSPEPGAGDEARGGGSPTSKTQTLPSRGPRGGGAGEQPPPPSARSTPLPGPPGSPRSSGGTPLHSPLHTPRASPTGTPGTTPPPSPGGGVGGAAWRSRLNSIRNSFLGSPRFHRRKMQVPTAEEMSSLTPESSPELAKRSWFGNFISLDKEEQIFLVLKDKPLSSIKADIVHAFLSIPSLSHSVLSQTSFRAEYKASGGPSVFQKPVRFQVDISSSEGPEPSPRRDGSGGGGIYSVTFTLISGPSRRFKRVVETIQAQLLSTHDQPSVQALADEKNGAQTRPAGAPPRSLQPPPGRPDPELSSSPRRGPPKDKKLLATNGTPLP

[15] = molecular target: T5, Serine/threonine-protein kinase BRSK1 (Homo sapiens); settings: at 1 µM
[16] = molecular target: T6, Serine/threonine-protein kinase BRSK2 (Homo sapiens) (UniProt Q8IWQ3); settings: at 0.1 µM
T6 sequence (whole entry): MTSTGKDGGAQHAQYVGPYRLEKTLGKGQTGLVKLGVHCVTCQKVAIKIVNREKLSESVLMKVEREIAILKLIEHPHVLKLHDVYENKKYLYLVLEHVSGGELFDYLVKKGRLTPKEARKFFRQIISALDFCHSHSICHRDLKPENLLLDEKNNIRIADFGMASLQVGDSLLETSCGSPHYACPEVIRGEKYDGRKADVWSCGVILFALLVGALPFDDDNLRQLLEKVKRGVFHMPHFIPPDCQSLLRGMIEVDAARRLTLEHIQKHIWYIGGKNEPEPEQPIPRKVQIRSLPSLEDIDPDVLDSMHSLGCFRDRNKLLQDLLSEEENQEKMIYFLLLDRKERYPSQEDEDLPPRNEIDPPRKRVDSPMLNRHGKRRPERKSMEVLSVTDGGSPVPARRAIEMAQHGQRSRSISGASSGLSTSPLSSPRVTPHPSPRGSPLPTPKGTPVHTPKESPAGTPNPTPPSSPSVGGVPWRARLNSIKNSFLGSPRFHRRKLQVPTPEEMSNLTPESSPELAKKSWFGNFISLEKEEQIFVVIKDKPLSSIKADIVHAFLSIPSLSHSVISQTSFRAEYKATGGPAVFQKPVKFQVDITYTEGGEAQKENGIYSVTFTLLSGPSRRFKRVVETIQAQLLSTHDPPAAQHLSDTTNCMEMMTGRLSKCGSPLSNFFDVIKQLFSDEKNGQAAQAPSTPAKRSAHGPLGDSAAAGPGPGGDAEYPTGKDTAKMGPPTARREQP

[17] = molecular target: T6, Serine/threonine-protein kinase BRSK2 (Homo sapiens); settings: at 1 µM
[18] = molecular target: Calcium/calmodulin-dependent protein kinase type 1D (Homo sapiens) (UniProt Q8IU85); settings: at 0.1 µM
Calcium/calmodulin-dependent protein kinase type 1D (Homo sapiens), sequence (Q8IU85 whole entry, looked up): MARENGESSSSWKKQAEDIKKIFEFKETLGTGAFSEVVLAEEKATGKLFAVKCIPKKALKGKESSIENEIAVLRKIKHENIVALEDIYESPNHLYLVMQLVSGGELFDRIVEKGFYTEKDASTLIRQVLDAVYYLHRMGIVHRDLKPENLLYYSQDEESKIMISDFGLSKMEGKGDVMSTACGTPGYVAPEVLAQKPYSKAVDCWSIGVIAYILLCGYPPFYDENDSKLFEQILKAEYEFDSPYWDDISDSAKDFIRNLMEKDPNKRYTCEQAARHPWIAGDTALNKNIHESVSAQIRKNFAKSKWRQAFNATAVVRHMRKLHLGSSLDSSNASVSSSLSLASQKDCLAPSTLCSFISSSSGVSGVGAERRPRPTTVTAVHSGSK

[19] = molecular target: Calcium/calmodulin-dependent protein kinase type 1D (Homo sapiens) (UniProt Q8IU85); settings: at 1 µM
[20] = molecular target: Calcium/calmodulin-dependent protein kinase type II subunit alpha (Homo sapiens) (UniProt Q9UQM7); settings: at 0.1 µM;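 also: reported values are averages (mean inhibition of CAMK2A)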
Calcium/calmodulin-dependent protein kinase type II subunit alpha (Homo sapiens), sequence (Q9UQM7 whole entry): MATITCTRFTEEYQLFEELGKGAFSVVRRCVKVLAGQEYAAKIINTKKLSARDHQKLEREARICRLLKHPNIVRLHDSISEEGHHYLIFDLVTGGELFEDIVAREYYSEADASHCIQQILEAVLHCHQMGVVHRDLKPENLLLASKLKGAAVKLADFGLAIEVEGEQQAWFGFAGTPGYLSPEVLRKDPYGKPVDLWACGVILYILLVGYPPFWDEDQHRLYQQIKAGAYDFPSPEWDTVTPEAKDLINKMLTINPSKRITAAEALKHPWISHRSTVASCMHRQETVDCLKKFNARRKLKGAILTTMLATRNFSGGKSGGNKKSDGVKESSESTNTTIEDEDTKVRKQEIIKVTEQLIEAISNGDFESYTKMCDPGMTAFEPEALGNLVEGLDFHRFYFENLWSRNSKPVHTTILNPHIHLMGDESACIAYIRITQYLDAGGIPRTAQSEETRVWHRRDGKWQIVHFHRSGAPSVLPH

Ribosomal protein S6 kinase alpha-6 (Homo sapiens), sequence (Q9UK32 whole entry): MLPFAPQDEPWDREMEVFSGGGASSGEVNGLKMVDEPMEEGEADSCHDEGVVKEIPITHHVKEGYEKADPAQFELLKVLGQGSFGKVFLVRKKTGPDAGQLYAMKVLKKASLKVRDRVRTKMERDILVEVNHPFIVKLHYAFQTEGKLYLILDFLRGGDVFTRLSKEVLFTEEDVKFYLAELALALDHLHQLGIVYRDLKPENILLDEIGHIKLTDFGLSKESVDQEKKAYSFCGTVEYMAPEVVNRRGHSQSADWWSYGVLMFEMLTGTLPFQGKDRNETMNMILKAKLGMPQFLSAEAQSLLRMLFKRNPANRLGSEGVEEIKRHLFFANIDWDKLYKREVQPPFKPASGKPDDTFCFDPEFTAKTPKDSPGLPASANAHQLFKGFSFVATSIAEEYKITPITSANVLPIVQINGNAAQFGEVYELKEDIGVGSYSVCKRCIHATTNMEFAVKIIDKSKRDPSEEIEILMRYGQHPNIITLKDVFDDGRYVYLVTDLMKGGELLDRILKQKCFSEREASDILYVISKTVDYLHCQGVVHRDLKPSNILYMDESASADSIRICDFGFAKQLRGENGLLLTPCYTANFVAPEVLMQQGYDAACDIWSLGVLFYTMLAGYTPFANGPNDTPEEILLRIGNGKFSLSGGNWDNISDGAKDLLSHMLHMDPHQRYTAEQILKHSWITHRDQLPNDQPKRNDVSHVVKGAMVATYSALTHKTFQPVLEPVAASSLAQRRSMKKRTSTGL

Compound | inhibition [1] | inhibition [2] | inhibition [3] | inhibition [4] | inhibition [5] | inhibition [6] | inhibition [7] | inhibition [8] | inhibition [9] | inhibition [10] | inhibition [11] | inhibition [12] | inhibition [13] | inhibition [14] | inhibition [15] | inhibition [16] | inhibition [17] | inhibition [18] | inhibition [19] | inhibition [20]
Clc1ccc(CNc2nccc(-c3cnn4ncccc34)n2)cc1 | 0.72% | 0.33% | 3.99% | 3.3% | 1.91% | 0.59% | 0.73% | -0.21% | 1.83% | -4.66% | 0.84% | 3.31% | 9.78% | 0.41% | 1.49% | 1.65% | 4.48% | 1.73% | 1.01% | 2.51%
NC(=O)c1cc(-c2ccc(F)cc2)cc(-c2ccncc2)c1N | 0.89% | 3.79% | 4.51% | 1.44% | 2.58% | 3.22% | 5.96% | 2.78% | 2.57% | 2.54% | 2.48% | -0.64% | -1.26% | 0.38% | -1.89% | 1.65% | 2.63% | -0.61% | 0.29% | 3.47%
COc1cc(Nc2ncc3c(C)nc(-c4cccc(C(F)(F)F)c4)n3n2)cc(OC)c1OC | 29.1% | 3.85% | 8.66% | -1.55% | 6.37% | 5.08% | 8.49% | 6.54% | 39.2% | 5.38% | 25% | 35.4% | 65.3% | 4.57% | 7.57% | 5.62% | 9.19% | -1.94% | -0.82% | 2.25%
CN1CCN(CCCNc2nc3ccc(Oc4ccc(NC(=O)Nc5cc(C(F)(F)F)ccc5F)cc4)cc3[nH]2)CC1 | -0.1% | 4.51% | 5.49% | 0.79% | 1.09% | 3.14% | 0.75% | 1.09% | -0.25% | 2.94% | 3.1% | 0.88% | 4.39% | 2.48% | 2.58% | 1.15% | 0.19% | 2.28% | 4.38% | 3.27%
Nc1nccc(-c2c(-c3ccc(F)cc3)ncn2C2CCC(O)CC2)n1 (stereo not given) | 3.39% | -2.26% | -1.85% | -3.55% | 7.09% | 0.34% | 1.61% | 3.45% | 0.93% | 0.71% | -1.6% | 9.02% | 39.9% | 0.33% | 1.44% | 1.13% | 1.19% | -2.47% | -0.75% | -3.31%
COc1cc2ncn(-c3cc(OCc4cccs4)c(C(N)=O)s3)c2cc1OC | 9.08% | 5.73% | 8.78% | 4.34% | 10.6% | 5.06% | 6.9% | 3.16% | 12.8% | 3.12% | 5.5% | 20.1% | 63.2% | 9% | 50% | 16.6% | 60.6% | 0.15% | 0.12% | 2.87%
Fc1ccc(-c2ncn(C3CCNCC3)c2-c2ccnc(Oc3ccc(F)c(F)c3)n2)cc1 | -0.02% | 1.79% | 3.94% | 3.89% | 3.96% | 2.65% | 2.26% | 4.6% | 5.31% | 3.75% | 4.77% | 2.44% | 6.58% | 1.29% | 3.93% | 3.75% | 5.29% | -1.15% | -1.08% | 2.48%
